D1 ag: agonists of human D1 dopamine receptor; P21728; activation, % at 2 µM; AID 504660; 1% of 360,000 active; HEK293 T-REx D1 cells, calcium flux, agonist mode; further: 0% is about no effect
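Agonism was scored from calcium flux recorded over 180 s (1 read/s) after pintool compound addition, following a 10-cycle baseline. Cells were inducible force-coupled HEK293 TREx D1, plated overnight at 30 C and loaded with no-wash calcium dye.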
D1 antagonist: blocks dopamine activation of the human D1 receptor | activity change, negative = inhibition, % at 10 µM | HEK293 TREx D1 cells, calcium flux, dopamine EC80; stronger effect = lower value | 3.2% of 360,000 active | P21728; in the data active means activity change below about -30%; further: on the % scale 0 is the no-effect control and ±100 the full control effect
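Compound effects on dopamine-evoked calcium signalling were measured in tetracycline-induced HEK293 Trex D1 cells. Dopamine at EC80 followed a 180 s compound pre-read, and fluorescence was tracked kinetically for 180 s more.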
TRHR enhancer: allosterically enhances the human TRH receptor | P34981 | TRHR cells, fluo-8 calcium fluorescence, EC20 TRH enhancement | enhancement, % at 2 µM | 0.66% of 360,000 active; in the data active means enhancement above about 30%; further: 0% is about no effect
Target sequence (P34981 whole entry, looked up): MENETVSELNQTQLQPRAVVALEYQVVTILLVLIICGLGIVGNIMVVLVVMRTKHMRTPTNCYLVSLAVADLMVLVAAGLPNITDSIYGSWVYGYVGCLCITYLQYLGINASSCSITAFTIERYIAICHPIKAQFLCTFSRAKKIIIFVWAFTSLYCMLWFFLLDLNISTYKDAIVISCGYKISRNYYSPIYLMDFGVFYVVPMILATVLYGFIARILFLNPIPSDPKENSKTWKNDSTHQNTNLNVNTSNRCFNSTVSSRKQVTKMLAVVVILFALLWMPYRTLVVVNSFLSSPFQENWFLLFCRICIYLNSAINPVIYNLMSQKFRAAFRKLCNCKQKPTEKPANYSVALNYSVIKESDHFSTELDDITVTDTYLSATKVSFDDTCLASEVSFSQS
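Enhancer read-out: after compound pinning and an initial kinetic agonist-mode read, an EC20 of TRH (10 nM final) was injected and fluo-8 calcium signal (Ex 480/Em 530) followed at 1 s/cycle for 100 cycles in TRHR-expressing cells.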
TRHR agonist: activates the human TRH receptor; activation, % at 2 µM; TRHR cells, calcium flux fluo-8, FDSS agonist mode; AID 493084; 0.18% of 360,000 active; further: 0% is about no effect
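TRHR-expressing cells loaded with fluo-8 calcium dye; 23 nL library compound pin-transferred, kinetic FDSS fluorescence (Ex 480/Em 530) recorded about 180 s for agonist-induced calcium release, before a 10 nM TRH EC20 addition for potentiator mode.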
D1 potentiator: human D1 dopamine receptor positive modulation; HEK293 TREx D1 cells, calcium flux, dopamine EC20 potentiation; potentiation, % at 10 µM; 0.036% of 360,000 active; in the data active means potentiation above about 30%; further: 0% is about no effect
Starred values were filed as active, the others as inactive; x = no result shown. Only some compounds are listed: those with a hit (about 4.7% of all), similar ones and a draw of the others. Unless noted, no stated cut-off is given here; in the data, active means activation above about 30%; inactive means the rest.

SMILES	D1 ag	D1 antagonist	TRHR enhancer	TRHR agonist	D1 potentiator
CCn1c(=O)cc(N2CCC3(CC2)OCCO3)[nH]c1=O	4	-60*	11	-2	-6
CC(=O)c1cccc(NC(=O)Cn2c(C)c3cnn(-c4ccccc4)c(=O)c3c2C)c1	1	8	0	1	0
CCc1ccc(CN(C(=O)c2ccc(OC)cc2)C2CCS(=O)(=O)C2)cc1 (centres undefined)	0	-6	2	0	-6
Fc1ccc(/C=C2\CCCC3=C2NC(=S)NC3c2ccc(F)cc2)cc1 (centres undefined)	3	0	-2	-1	-8
Cc1ccc(-n2nc(C)c3c(C(F)(F)F)cc(-c4cccnc4)nc32)cc1Cl	0	-1	6	1	3
COc1ccccc1NC(=O)C1CCCN(C(=O)Nc2ccc(F)cc2)C1 (centres undefined)	0	-81*	-1	0	1
CCOC(=O)c1[nH]c(C)c(CCC(=O)Nc2ccccc2OCC)c1C	-1	2	-3	-1	-1
Cc1ccc(COCCN2CCN(S(=O)(=O)c3ccccc3)CCC2=O)cc1	1	-41*	1	0	-6
CC(=O)c1c(C)[nH]c(C(=O)Nc2ccc(Cl)cc2F)c1C	8	-4	1	-1	-16
CC(CNC(=O)C1CCN(C(=O)c2cc3sccc3n2C)CC1)c1ccccc1 (centres undefined)	2	0	0	0	-5
CNC(=O)/C(C#N)=C\c1ccc(CNS(=O)(=O)c2ccc(Cl)cc2)o1	1	-69*	-3	0	-4
O=C(O)CC1(CC(=O)Nc2ccc3ccccc3n2)CCCCC1	1	2	32*	0	-3
N#C/C(=C\c1coc2ccc(O)cc2c1=O)C(=O)Nc1nc2ccccc2s1	227*	-52*	16	74*	2
CCOc1ccc(S(=O)(=O)N(CCO)CCO)cc1-c1nc2c(C(C)(C)C)nn(C)c2c(=O)[nH]1	1	-1	4	0	30*
CC(=O)Nc1ccc(S(=O)(=O)N2CCSC2c2ccco2)cc1 (centres undefined)	4	1	1	1	-6
N=c1c(C(=O)NCC2CCCO2)cc2c(=O)n3ccccc3nc2n1Cc1ccccc1Cl (centres undefined)	5	-39*	6	2	-2
Cc1ccc2c(c1)C1CN(C)CCC1N2C(=O)COc1ccc(N(C)S(=O)(=O)c2cccs2)cc1 (centres undefined)	13	-36*	3	1	-14
COc1ccc(S(=O)(=O)N(C)CC(=O)NC2CCCCC2)cc1Cl	1	-2	-1	-1	2
O=C(CN1C(=O)NC2(CCCC2)C1=O)Nc1ccccc1N1CCCC1	4	-8	2	0	2
Oc1sc(C=Nc2ccccc2)c2ccccc12	172*	-16	4	39*	-2
Brc1ccc(-c2csc(NNC3=NCCCCC3)n2)cc1	0	23	2	-1	6
Cc1cc(C)nc(SCC(=O)c2ccc(O)cc2O)n1	4	-43*	7	-1	2
O=C(CN(C(=O)CNS(=O)(=O)c1ccc(F)cc1)c1ccccc1)NCc1ccco1	8	-2	8	-2	-1
O=C(NCC1CCCO1)c1cccc(Oc2ccccc2)c1 (centres undefined)	1	-3	-6	3	-1
O=C1C=C(c2cccc3c2sc2ccccc23)C[C@@H](c2ccc(F)cc2)C1	3	x	6	1	6
SMILES	D1 ag	D1 antagonist	TRHR enhancer	TRHR agonist	D1 potentiator
NS(=O)(=O)c1ccc(CCNCc2ccccc2OCc2ccc(Cl)cc2)cc1	53*	-48*	-6	2	-8
COc1ccc(C)cc1NC(=O)C(OC(=O)c1cnccn1)c1ccccc1 (centres undefined)	1	7	5	0	-4
Cc1ccc(NC(=O)C(OC(=O)c2ccc(O)cc2)c2ccccc2)cc1Cl (centres undefined)	8	-41*	-4	1	3
CN(C)c1ccc(S(=O)(=O)N2CCCCC2)cc1NC(=O)CN1C(=O)NC(C)(c2ccccc2)C1=O (centres undefined)	3	3	6	0	0
CCc1cccc(NC(=O)Nc2csc3c2CCCC3)c1	15	-30*	14	0	-4
COc1ccc(C2(CNC(=O)C(=O)Nc3ccc(F)cc3)CCCC2)cc1OC	-1	6	32*	1	-1
CCCCNc1oc(-c2ccc(COc3ccccc3C)o2)nc1C#N	2	0	-2	0	0
COc1cccc(C(C(=O)NC2CCCC2)N(Cc2ccco2)C(=O)c2ccco2)c1OC (centres undefined)	0	-37*	3	-1	-5
CCc1nc2ccccc2c(C(=O)O)c1C	2	3	-3	-1	-3
O=Cc1ccccc1-n1cccn1	2	-33*	1	1	-1
CCC(C(=O)OCC(=O)NC(=O)c1ccccc1)c1ccccc1 (centres undefined)	70*	-10	-2	-1	-5
CC(C)(C)OC(=O)CC(=O)NNC(=O)c1cc2ccccc2[nH]1	2	12	7	1	2
O=C(CCCN1C(=O)/C(=C\c2cccs2)SC1=S)Nc1ccc(O)cc1	4	-33*	3	0	-2
N#Cc1c(N)n(CCc2ccc(F)cc2)c2nc3ccccc3nc12	0	-18	2	0	-8
COc1ccc(NC(=O)c2ccc3nc(CCc4ccccc4)oc3c2)cc1	16	6	-3	1	-5
COc1ccc(C)cc1NC(=O)CN1C(=O)CCc2cc(S(=O)(=O)N3CCOCC3)ccc21	4	-8	-7	0	1
COc1ccc(C(CNC(=O)c2ccco2)N2CCOCC2)cc1 (centres undefined)	5	-2	-8	0	-5
c1ccc(-c2cn(-c3ccccc3)c3ncnc(N4CCN(c5ccccc5)CC4)c23)cc1	-1	-24	4	0	0
COc1ccc(C2=NN(C(N)=S)C(c3ccccc3)C2)cc1 (centres undefined)	5	-30*	0	-1	1
CCOCN(C(=O)CSc1nc2ccccc2[nH]1)c1c(C)cccc1CC	7	-28	0	-1	-4
CCOC(=O)C1=NN(C(=O)c2ccc(OC)cc2)C(O)(c2ccc(Cl)cc2)C1 (centres undefined)	128*	-27	-2	14	-4
COc1ccc(C2(CNC(C)=O)CCOCC2)cc1OC	2	-35*	2	0	x
O=C(NCc1ccc2c(c1)OCO2)c1cc(COc2c(F)cccc2F)on1	14	-13	-2	-1	-3
CCOc1ccc(OCC)c(NC(=O)c2nnn(CC(=O)Nc3cc(Cl)ccc3OC)c2N)c1	0	-5	1	1	1
CN1CCc2c(sc3c2C(=O)NC(c2cccs2)N3)C1 (centres undefined)	8	-48*	-2	2	-3
O=C(Cn1cnc2ccccc2c1=O)N1CCN(c2ccccc2)CC1	1	-36*	2	0	-7

Screening results: PubChem BioAssay, National Center for Advancing Translational Sciences (NCATS)
